According to PubChem BioAssay (Tox21):
Results filed as inconclusive are left out. Active and inactive are the calls of the source. Unless noted, the call rests on the fitted dose curve.

Experiments:
[1] = qHTS assay to identify small molecule agonists of the sonic hedgehog signaling (Shh) pathway (AID 1259368);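 further: NIH/3T3-derived 3T3Gli1-Luc cells carrying a stable Gli1-driven firefly luciferase reporter; series mostly up to about 92 µM; nearly all actives have a fitted effect of over 15% in size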
Summary of the method: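 Luminescent signal was taken as a measure of Gli1-controlled luciferase expression in stably transfected NIH/3T3-derived cells that had been treated for 24 hr with compounds delivered in DMSO.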

[2] = qHTS assay to identify small molecule antagonists of the sonic hedgehog signaling (Shh) pathway (AID 1259369); further: nearly all actives have a fitted effect of over 45% in size; further: potency means the concentration at half of the fitted maximal effect
Summary of the method: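 Screening used 3T3Gli1-Luc cells at 2,000 per well, compounds delivered in DMSO, and conditioned medium as agonist stimulus; plates incubated 24hr at 37 C and 5% CO2 before a 30min luciferase step.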

[3] = biological target: Estrogen receptor beta (Homo sapiens) (UniProt Q92731); assay: qHTS assay to identify small molecule agonists of the estrogen receptor beta (ER-beta) signaling pathway (AID 1259377; active means well fitted activation curve with a large enough effect in the signal ratio in the repeat runs, not every such curve was filed as active; the % refers to the signal ratio)
Estrogen receptor beta (Homo sapiens), sequence (Q92731 whole entry, looked up): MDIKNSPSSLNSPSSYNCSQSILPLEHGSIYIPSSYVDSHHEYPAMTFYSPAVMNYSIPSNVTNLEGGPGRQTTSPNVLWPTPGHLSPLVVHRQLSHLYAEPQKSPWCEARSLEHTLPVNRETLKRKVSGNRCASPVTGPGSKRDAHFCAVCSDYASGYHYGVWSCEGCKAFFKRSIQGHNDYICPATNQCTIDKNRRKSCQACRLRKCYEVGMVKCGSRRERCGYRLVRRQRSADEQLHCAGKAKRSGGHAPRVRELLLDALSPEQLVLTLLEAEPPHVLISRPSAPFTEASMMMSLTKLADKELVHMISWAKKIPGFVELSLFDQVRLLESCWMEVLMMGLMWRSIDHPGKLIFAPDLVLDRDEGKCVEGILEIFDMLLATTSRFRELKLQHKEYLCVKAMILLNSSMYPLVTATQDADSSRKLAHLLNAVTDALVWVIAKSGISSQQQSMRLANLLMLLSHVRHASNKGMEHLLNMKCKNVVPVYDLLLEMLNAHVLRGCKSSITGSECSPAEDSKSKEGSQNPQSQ
Summary of the method: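 In HEK293T cells bearing a UAS-beta-lactamase reporter under ER-beta control, DMSO-delivered compounds were incubated for 16 hr at 37C. Activity was detected as fluorescence 2 hours after LiveBLAzer B/G FRET substrate addition.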

[4] = biological target: Estrogen receptor beta (Homo sapiens) (UniProt Q92731); assay: qHTS assay to identify small molecule antagonists of the estrogen receptor beta (ER-beta) signaling pathway (AID 1259378; active means well fitted inhibition curve with a large enough effect in the signal ratio in the repeat runs, not every such curve was filed as active; the % refers to the signal ratio; further: potency means the concentration at half of the fitted maximal effect)
Summary of the method: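 ER-beta-UAS-bla HEK293T cells in 2% charcoal-stripped FBS medium treated with compound plus 1nM final 17-beta-estradiol for 16 hr at 37C. Beta-lactamase reporter read by FRET substrate fluorescence after 2 hours at room temperature.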

[5] = qHTS assay to identify small molecule antagonists of the estrogen receptor beta (ER-beta) signaling pathway - cell viability counter screen (AID 1259382; active means well fitted curve in the direction sought with a large enough effect in the repeat runs; an effect the other way counts as inactive or inconclusive; further: series mostly up to about 92 µM; nearly all actives have a fitted effect of over 55% in size)
Summary of the method: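 Tox21 10K library tested in qHTS format on ER-beta-bla HEK293T cells stimulated with 1nM E2; 16 hr treatment at 37C. Same-well CellTiter-Glo luminescence served as the cell viability measure.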

[6] = qHTS assay to identify small molecule agonists or antagonists of the thyroid stimulating hormone receptor (TSHR) signaling pathway - wild type cell line counter screen (AID 1259384)
Summary of the method: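 Wild-type Hek293 cells, 800/well, 18 h at 37C, then compound with Ro20-1724 for 30 min RT. cAMP by HTRF (cAMP-d2/anti-cAMP cryptate), 1 h RT, fluorescence read. 15 concentrations, triplicates.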

[7] = qHTS assay to identify small molecule agonists of the estrogen receptor alpha (ER-alpha) signaling pathway in the presence of an antagonist - cell viability counter screen (AID 1259386; active means well fitted curve in the direction sought with a large enough effect in the repeat runs; an effect the other way counts as inactive or inconclusive;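 further: series mostly up to about 92 µM; cells exposed to compounds for 22 h at 37 °C before the viability read; nearly all actives have a fitted effect of over 30% in size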)
Summary of the method: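 Fluorescent CellTiter-Fluor viability signal from VM7Luc4E2 cells, with the reagent added during the final hour of a 22hr compound exposure at 37C in the presence of 10.0nM ICI-182,780.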

[8] = biological target: Progesterone receptor (Homo sapiens) (UniProt P06401); assay: qHTS assay to identify small molecule agonists of the progesterone receptor (PR) signaling pathway (AID 1346784); further: nearly all actives have a fitted effect of over 30% in size; further: potency means the concentration at half of the fitted maximal effect
Progesterone receptor (Homo sapiens), sequence (P06401 whole entry, looked up): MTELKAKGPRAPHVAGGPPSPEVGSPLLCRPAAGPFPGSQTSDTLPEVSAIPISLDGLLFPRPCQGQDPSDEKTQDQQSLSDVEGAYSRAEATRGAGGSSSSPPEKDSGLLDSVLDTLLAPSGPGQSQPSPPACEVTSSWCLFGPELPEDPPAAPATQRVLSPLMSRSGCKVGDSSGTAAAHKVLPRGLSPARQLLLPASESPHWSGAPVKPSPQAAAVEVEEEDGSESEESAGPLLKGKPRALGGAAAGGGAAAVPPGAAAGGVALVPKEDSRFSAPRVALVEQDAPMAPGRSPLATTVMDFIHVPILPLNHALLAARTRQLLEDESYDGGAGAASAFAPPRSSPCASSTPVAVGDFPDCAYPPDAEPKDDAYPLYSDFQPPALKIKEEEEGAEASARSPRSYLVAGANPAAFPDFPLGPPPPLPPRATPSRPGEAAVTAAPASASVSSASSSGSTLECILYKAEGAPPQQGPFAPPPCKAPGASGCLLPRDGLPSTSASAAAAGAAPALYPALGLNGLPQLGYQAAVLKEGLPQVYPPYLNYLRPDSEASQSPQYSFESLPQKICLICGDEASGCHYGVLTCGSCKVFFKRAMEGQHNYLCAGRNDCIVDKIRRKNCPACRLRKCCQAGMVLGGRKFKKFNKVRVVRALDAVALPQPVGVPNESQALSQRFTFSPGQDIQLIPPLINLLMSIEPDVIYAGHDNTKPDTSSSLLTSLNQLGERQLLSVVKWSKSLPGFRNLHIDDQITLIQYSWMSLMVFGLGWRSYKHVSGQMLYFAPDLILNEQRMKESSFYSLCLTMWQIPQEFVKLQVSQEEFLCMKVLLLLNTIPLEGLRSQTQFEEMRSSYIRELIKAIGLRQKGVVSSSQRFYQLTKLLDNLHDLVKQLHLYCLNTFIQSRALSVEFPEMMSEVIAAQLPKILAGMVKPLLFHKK
Summary of the method: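 Using charcoal-stripped serum (2%) to limit endogenous steroids, PR-UAS-bla HEK 293T cells received compounds for 16 hr at 37C after 6 hr plating; beta-lactamase FRET fluorescence was recorded following 2 hr substrate loading at room temperature.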

[9] = biological target: Progesterone receptor (Homo sapiens) (UniProt P06401); assay: qHTS assay to identify small molecule antagonists of the progesterone receptor (PR) signaling pathway (AID 1346795; active means well fitted inhibition curve with a large enough effect in the signal ratio in the repeat runs, not every such curve was filed as active; the % refers to the signal ratio; further: potency means the concentration at half of the fitted maximal effect)
Summary of the method: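 Inhibition of R5020-induced (1 nM final) beta-lactamase reporter signal in PR-UAS-bla HEK293T cells was scored by FRET fluorescence after overnight (16 hr) compound treatment.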

[10] = qHTS assay to identify small molecule antagonists of the progesterone receptor (PR) signaling pathway - cell viability counter screen (AID 1346798; active means well fitted curve in the direction sought with a large enough effect in the repeat runs; an effect the other way counts as inactive or inconclusive; further: series mostly up to about 92 µM; nearly all actives have a fitted effect of over 50% in size)
Summary of the method: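 ATP content as viability readout: CellTiter-Glo luminescence, 30 min room temperature, in PR-UAS-bla HEK293T cells after 16 hr compound/R5020 treatment at 37C and 5% CO2.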

[11] = qHTS assay to identify small molecule agonists of the progesterone receptor (PR) signaling pathway - cell viability counter screen (AID 1346799); further: nearly all actives have a fitted effect of over 45% in size
Summary of the method: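 Cytotoxicity in PR-bla HEK293T cells: 16 h compound, 37C; CellTiter-Glo added post-FRET read; luminescence after 30 min RT.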

[12] = qHTS assay to identify small molecule antagonists of the TGF-beta/Smad signaling pathway - cell viability counter screen (AID 1346824; active means well fitted curve in the direction sought with a large enough effect in the repeat runs; an effect the other way counts as inactive or inconclusive; further: nearly all actives have a fitted effect of over 50% in size)
Summary of the method: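 SBE-bla HEK 293T cells, incubated overnight, then compound plus 0.25 ng/mL TGF-beta1 (stock added) for 5 hr at 37 C. Viability was read in the same wells by CellTiter-Glo luminescence after 30 min at room temperature.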

[13] = qHTS assay to identify small molecule agonists of the TGF-beta/Smad signaling pathway - cell viability counter screen (AID 1346829; active means well fitted curve in the direction sought with a large enough effect in the repeat runs; an effect the other way counts as inactive or inconclusive; further: top concentration of the series differs between compounds; nearly all actives have a fitted effect of over 45% in size)
Summary of the method: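 Compound-treated SBE-bla HEK 293T cells (5 hr, 37 C) were assessed for viability with CellTiter-Glo in parallel with the reporter read.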

[14] = qHTS assay to identify small molecule agonists of the TGF-beta/Smad signaling pathway (AID 1346859; active means well fitted activation curve with a large enough effect in the signal ratio in the repeat runs, not every such curve was filed as active; the % refers to the signal ratio; further: series mostly up to about 77 µM)
Summary of the method: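 Stable Smad binding element-beta-lactamase HEK 293T cells; 5 hr compound exposure at 37 C under 5% CO2; 2 hr room-temperature substrate step; fluorescence excited at 405 nm, collected at 460 nm and 530 nm.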

[15] = biological target: Thyrotropin-releasing hormone receptor (Homo sapiens) (UniProt P34981); assay: qHTS assay to identify small molecule antagonists of the thyrotropin-releasing hormone receptor (TRHR) signaling pathway (AID 1346877; active means well fitted inhibition curve with a large enough effect in the repeat runs, not every such curve was filed as active; further: series mostly up to about 51 µM)
Thyrotropin-releasing hormone receptor (Homo sapiens), sequence (P34981 whole entry, looked up): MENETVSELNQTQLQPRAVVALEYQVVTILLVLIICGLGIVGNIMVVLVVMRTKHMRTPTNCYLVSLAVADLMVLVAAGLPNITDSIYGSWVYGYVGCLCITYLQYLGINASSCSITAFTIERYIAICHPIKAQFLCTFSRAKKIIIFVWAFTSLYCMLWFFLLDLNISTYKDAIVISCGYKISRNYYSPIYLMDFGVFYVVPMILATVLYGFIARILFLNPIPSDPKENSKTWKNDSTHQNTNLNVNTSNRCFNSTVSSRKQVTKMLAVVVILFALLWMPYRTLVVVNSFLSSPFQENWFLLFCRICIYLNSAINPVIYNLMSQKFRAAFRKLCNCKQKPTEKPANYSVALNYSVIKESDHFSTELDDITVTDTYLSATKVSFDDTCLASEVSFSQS
Summary of the method: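 In this cell-based calcium flux format, HEK293 cells expressing TRHR received test compound for 5 min before the agonist TRH (1 nM final). Dye loading lasted 2 h at 37 °C.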

[16] = qHTS assay to identify small molecule agonists of the androgen receptor (AR) signaling pathway in the presence of an antagonist - cell viability counter screen (AID 1259379; active means well fitted curve in the direction sought with a large enough effect in the repeat runs; an effect the other way counts as inactive or inconclusive;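 further: MDA-kb2 human breast cancer cells carrying an MMTV luciferase reporter; series mostly up to about 92 µM; nearly all actives have a fitted effect of over 25% in size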)
Summary of the method: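 In MDA-kb2 cells (human breast carcinoma, MMTV-luciferase), compounds at 15 concentrations plus 3.0uM nilutamide; 16 hr, 37C, 0% CO2; CellTiter-Fluor fluorescence read for viability.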

[17] = qHTS assay to identify small molecule agonists of the estrogen receptor beta (ER-beta) signaling pathway - cell viability counter screen (AID 1259380; active means well fitted curve in the direction sought with a large enough effect in the repeat runs; an effect the other way counts as inactive or inconclusive; further: nearly all actives have a fitted effect of over 30% in size; further: potency means the concentration at half of the fitted maximal effect)
Summary of the method: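 Viability of ER-beta-UAS-bla HEK293T cells was determined by CellTiter-Glo luminescence following 16 hr treatment with test compounds at 37C.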

[18] = biological target: Estrogen receptor (Homo sapiens) (UniProt P03372); assay: qHTS assay to identify small molecule agonists of the estrogen receptor alpha (ER-alpha) signaling pathway in the presence of an antagonist (AID 1259383); further: top concentration of the series differs between compounds; nearly all actives have a fitted effect of over 15% in size
Estrogen receptor (Homo sapiens), sequence (P03372 whole entry, looked up): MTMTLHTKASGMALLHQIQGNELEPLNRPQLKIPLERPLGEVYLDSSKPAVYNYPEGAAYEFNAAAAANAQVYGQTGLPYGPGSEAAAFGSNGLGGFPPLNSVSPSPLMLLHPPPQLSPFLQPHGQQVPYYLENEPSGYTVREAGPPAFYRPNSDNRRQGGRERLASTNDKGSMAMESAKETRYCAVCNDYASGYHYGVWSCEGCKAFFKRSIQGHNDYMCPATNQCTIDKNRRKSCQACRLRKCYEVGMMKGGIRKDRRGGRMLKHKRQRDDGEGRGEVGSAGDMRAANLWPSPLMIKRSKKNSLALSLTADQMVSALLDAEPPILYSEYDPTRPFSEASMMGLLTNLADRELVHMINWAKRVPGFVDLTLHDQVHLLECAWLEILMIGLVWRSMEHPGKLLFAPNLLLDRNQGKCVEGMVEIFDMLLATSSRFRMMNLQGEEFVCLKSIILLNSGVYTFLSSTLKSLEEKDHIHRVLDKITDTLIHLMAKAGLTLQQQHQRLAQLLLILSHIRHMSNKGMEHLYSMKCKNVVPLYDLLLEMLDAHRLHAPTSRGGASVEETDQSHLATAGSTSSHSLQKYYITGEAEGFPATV
Summary of the method: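 In VM7Luc4E2 cells, 4,000 per well, compounds at 15 concentrations were co-incubated 22hr at 37C with 10.0nM final ICI-182,780. Luminescence from the stably transfected 4×ERE-luciferase reporter was recorded 30min after ONE-Glo addition.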

[19] = biological target: Thyrotropin receptor (Homo sapiens) (UniProt P16473); assay: qHTS assay to identify small molecule antagonists of the thyroid stimulating hormone receptor (TSHR) signaling pathway (AID 1259385); further: nearly all actives have a fitted effect of over 20% in size
Thyrotropin receptor (Homo sapiens), sequence (P16473 whole entry, looked up): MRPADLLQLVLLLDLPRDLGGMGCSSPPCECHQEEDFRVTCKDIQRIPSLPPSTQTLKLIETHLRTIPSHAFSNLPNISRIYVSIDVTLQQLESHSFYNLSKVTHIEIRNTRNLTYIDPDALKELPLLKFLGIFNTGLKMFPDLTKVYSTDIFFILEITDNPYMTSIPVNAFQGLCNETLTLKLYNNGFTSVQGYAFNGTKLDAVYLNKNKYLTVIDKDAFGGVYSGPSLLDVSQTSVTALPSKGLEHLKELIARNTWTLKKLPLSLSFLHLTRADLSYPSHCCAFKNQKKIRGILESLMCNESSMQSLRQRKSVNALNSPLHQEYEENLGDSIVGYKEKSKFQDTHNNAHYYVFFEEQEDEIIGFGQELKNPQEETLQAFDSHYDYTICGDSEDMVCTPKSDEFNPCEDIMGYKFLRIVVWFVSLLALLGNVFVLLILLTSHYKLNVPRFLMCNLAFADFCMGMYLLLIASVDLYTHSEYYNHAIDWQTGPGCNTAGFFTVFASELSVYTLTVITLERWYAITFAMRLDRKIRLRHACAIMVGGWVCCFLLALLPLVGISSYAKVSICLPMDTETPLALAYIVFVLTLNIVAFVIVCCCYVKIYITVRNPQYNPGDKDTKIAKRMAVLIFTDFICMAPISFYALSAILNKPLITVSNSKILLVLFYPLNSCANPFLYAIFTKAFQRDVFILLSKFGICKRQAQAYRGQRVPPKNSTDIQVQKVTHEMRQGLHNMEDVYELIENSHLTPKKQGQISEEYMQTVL
Summary of the method: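 TSHR-HEK293 cells (800/well) plated 18 h, then compounds with Ro20-1724 and TSH at 1.5 ng/mL final, 30 min at room temperature. cAMP quantified by HTRF (cAMP-d2/anti-cAMP-cryptate, 1 h); 15 concentrations in triplicate.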

[20] = biological target: Androgen receptor (Homo sapiens) (UniProt P10275); assay: qHTS assay to identify small molecule agonists of the androgen receptor (AR) signaling pathway in the presence of an antagonist (AID 1259381); further: nearly all actives have a fitted effect of over 15% in size
Androgen receptor (Homo sapiens), sequence (P10275 whole entry, looked up): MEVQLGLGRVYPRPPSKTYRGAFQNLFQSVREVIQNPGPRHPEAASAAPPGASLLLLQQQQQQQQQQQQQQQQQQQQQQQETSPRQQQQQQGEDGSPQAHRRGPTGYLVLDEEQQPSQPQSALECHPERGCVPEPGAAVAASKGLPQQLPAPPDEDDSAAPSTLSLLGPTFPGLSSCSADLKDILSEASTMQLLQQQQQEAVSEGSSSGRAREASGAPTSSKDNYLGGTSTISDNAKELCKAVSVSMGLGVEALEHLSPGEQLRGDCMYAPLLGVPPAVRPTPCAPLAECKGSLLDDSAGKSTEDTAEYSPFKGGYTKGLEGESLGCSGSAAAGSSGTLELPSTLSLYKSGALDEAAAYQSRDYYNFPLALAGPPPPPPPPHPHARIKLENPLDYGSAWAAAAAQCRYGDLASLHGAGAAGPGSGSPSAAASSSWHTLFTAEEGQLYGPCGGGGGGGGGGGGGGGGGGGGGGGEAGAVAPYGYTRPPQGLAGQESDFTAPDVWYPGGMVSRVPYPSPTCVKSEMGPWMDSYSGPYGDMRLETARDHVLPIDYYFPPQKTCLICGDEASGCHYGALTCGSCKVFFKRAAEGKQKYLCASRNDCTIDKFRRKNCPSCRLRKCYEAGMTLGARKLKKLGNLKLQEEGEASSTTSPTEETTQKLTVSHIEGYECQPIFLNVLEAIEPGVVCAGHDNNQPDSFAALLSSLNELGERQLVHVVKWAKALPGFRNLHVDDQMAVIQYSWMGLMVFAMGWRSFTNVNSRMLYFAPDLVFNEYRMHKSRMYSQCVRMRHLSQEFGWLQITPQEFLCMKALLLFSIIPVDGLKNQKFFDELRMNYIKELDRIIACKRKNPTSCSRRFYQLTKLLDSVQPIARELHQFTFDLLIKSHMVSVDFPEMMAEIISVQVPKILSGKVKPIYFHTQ
Summary of the method: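 Here, 15-concentration compound series were pin-transferred onto MDA-kb2 MMTV-luciferase cells already dosed with nilutamide (3.0uM final). After 16hr at 37C, ONE-Glo was added and luminescence read 30min later at room temperature.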

Measured: Potency

Cc1onc(-c2ccccc2)c1C(=O)Cl
not listed: [16] | [17] | [18] | [19] | [20]
inactive: all other assays above

CC(C)(C)c1ccc(OC(=O)c2ccccc2O)cc1
not listed: [3] | [15] | [17] | [18] | [19] | [20]
inactive: all other assays above

CCC(=O)Nc1ccc(O)cc1
not listed: [3] | [4] | [15] | [20]
inactive: all other assays above

CC(=O)OC(C)OC(C)=O
active: [8] 50 µM
not listed: [10] | [15] | [16] | [18]
inactive: all other assays above

CO[Si](C)(C)OC
not listed: [9] | [10] | [12] | [13] | [16] | [20]
inactive: all other assays above

OCCN1CCN(CCO)CC1
not listed: [3] | [12] | [18] | [20]
inactive: all other assays above

O=c1[nH]c(=O)n([C@H]2C[C@H](O)[C@@H](CO)O2)cc1C(F)(F)F
not listed: [4] | [20]
inactive: all other assays above

C=CCCCCCCCCO
not listed: [4] | [13] | [16] | [17] | [19] | [20]
inactive: all other assays above

CC[C@H]1CC[C@H](NCc2cc3c(cc2OC)[C@H]2C[C@H]2C(=O)N3C)[C@H](c2ccccc2)N1
active: [2] 4.33 µM
not listed: [6] | [7] | [9] | [10] | [11] | [16] | [17] | [20]
inactive: all other assays above

CCCOc1ccc2c(c1)CC[C@@H]1[C@@H]2CC[C@]2(C)C(OC)CC[C@@H]12 (some centres undefined)
active: [9] 15 µM
not listed: [3] | [8] | [11]
inactive: all other assays above

CCC(=O)c1ccc2c(c1)N(CCCN(C)C)c1ccccc1S2
inactive: [1] | [2] | [3] | [20] | [7] | [8] | [10] | [11] | [12] | [14]
active: [4] 26.6 µM

NC(=O)NS(=O)(=O)c1ccc(Cl)cc1
not listed: [3] | [4] | [11]
inactive: all other assays above

Cc1ccc(C(C)C)cc1O
not listed: [3] | [6] | [15] | [18] | [19] | [20]
inactive: all other assays above

CCC/C=C/CO
not listed: [3] | [11] | [16] | [20]
inactive: all other assays above

CC1=C2[C@H](/C=C(\C)C(=O)O)CC[C@@H](C)[C@H]2CC1
active: [2] 56.5 µM | [17] 25.2 µM
not listed: [4] | [5] | [6] | [9] | [14]
inactive: all other assays above

O=C(O[C@@H](C(=O)O)[C@@H](OC(=O)c1ccccc1)C(=O)O)c1ccccc1
not listed: [3] | [6] | [10] | [15] | [17] | [19] | [20]
inactive: all other assays above

CC(C)NC[C@@H](O)COc1cccc2ccccc12
inactive: [1] | [2] | [3] | [16] | [8] | [9] | [12] | [13] | [14] | [15]

CCN(CCCc1ccccc1)CCCc1ccccc1
inactive: [1] | [2] | [3] | [18] | [6] | [7] | [8] | [9] | [12] | [13] | [15]

O=C(C(Cl)Cl)N1CCOC12CCCCC2
not listed: [9] | [16] | [20]
inactive: all other assays above

Cc1ccc([N+](=O)[O-])c(N)c1
active: [2] 18.9 µM | [9] 59.6 µM
not listed: [10] | [16] | [18] | [20]
inactive: all other assays above

CN(CC1(C)CCCO1)S(=O)(=O)c1ccc(Cl)c(S(N)(=O)=O)c1 (centres undefined)
not listed: [4] | [7] | [15] | [16] | [18] | [19] | [20]
inactive: all other assays above

CN1CCN(c2c(F)cc3c(=O)c(C(=O)O)cn4c3c2SCC4)CC1
not listed: [6] | [8] | [13] | [16] | [17] | [19] | [20]
inactive: all other assays above

NS(=O)(=O)c1cc(-c2nn[nH]n2)c(NCc2cccs2)cc1Cl
not listed: [4] | [13] | [20]
inactive: all other assays above

CC(C)=CCCC(C)CCOC=O (centres undefined)
active: [2] 34.4 µM
not listed: [3] | [4] | [17] | [18] | [20]
inactive: all other assays above

CC(C)CCCCCCc1ccc(OCCOCCO)cc1
not listed: [2] | [15]
inactive: all other assays above

C=CC1CO1 (centres undefined)
not listed: [3] | [4] | [7] | [15] | [17] | [18] | [20]
inactive: all other assays above

CC(C)S
not listed: [3] | [4] | [7] | [20]
inactive: all other assays above

O=Cc1ccc(O)c(O)c1O
active: [2] 26.6 µM
not listed: [3] | [4] | [5] | [7] | [9] | [13] | [16] | [18]
inactive: all other assays above
